This passage reports growth results from PubChem BioAssay (NCI).

The panel holds about 83,000 compounds, 20% with a hit somewhere; the sample as a whole holds those more often.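 Percent growth is the endpoint: 0 to 100 indicates growth inhibition (40 means 60% inhibition), 0 means no net growth, and negative values indicate cell death.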 Values without a mark were called inactive. Active and inactive are the calls of the source. Rule for the calls: active = growth percent below 10; inactive = the rest.

Assay in all cases: NCI-60 one-dose screen, 48 h (100 = growth as untreated, 0 = no growth, -100 = all killed)
One assay relates to HCT-15 colon. As to conditions: 10 µM unless noted.
The next assay has as its system HT29 colon. As to conditions: 10 µM unless noted.
The next assay has as its system SNB-75 CNS. The following applies: 10 µM unless noted.
The next assay has as its system SNB-19 CNS. As to conditions: 10 µM unless noted.
A further assay concerns PC-3 prostate. The following applies: 10 µM unless noted.
Another assay relates to SK-MEL-5 melanoma. The following applies: 10 µM unless noted.
A further assay concerns UACC-62 melanoma. As to conditions: 10 µM unless noted.
Another assay concerns LOX IMVI melanoma. The following applies: 10 µM unless noted.
In a further assay the test system is SK-MEL-28 melanoma. The following applies: 10 µM unless noted.
In the next assay the test system is EKVX NSCLC. As to conditions: 10 µM unless noted.
In another assay the test system is SN12C renal. The following applies: 10 µM unless noted.
Another assay deals with UO-31 renal. The following applies: 10 µM unless noted.
The subject of a further assay is TK-10 renal. As to conditions: 10 µM unless noted.
In another assay the test system is ACHN renal. The following applies: 10 µM unless noted.
The subject of the next assay is CAKI-1 renal. The following applies: 10 µM unless noted.
For a further assay, the system named is A498 renal. As to conditions: 10 µM unless noted.
The test system of the next assay is CCRF-CEM leukemia. The following applies: 10 µM unless noted.
A further assay has as its system MOLT-4 leukemia. As to conditions: 10 µM unless noted.
Another assay relates to SK-MEL-2 melanoma. As to conditions: 10 µM.
In another assay the test system is U251 CNS. As to conditions: 10 µM unless noted.

As to `COC(=O)N[C@@H](C)CNc1nccc(-c2cn(C(C)C)nc2-c2cc(Cl)cc(NS(C)(=O)=O)c2F)n1`, the growth in the assay on HCT-15 colon is 53.6%; in the assay with HT29 colon, 7.99% (active); with SNB-75 CNS, 51.8%; in the assay with SNB-19 CNS, 108%; in the assay with PC-3 prostate, 90.7%; with SK-MEL-5 melanoma, 51.4%. Moreover, the growth was -11% (active) in the assay on UACC-62 melanoma; 37.5% with LOX IMVI melanoma; -0.756% (active) in the assay on SK-MEL-28 melanoma; 63.1% with EKVX NSCLC; 66.9% with SN12C renal; 16.9% in the assay on UO-31 renal. Besides, the growth with TK-10 renal was 52%; in the assay with ACHN renal, 28%; with CAKI-1 renal, 34.2%; in the assay with A498 renal it was 31.9%; in the assay with CCRF-CEM leukemia, 89.8%; in the assay with MOLT-4 leukemia, 67.4%.
Regarding `C=CC[n+]1c(/C=C/C=C2\N(C)c3ccccc3C2(C)C)sc2ccc(OC)cc21`, the growth is 12.8% in the assay with HCT-15 colon; 9.18% (active) with HT29 colon; 20% in the assay with SNB-75 CNS; 28.2% in the assay with SNB-19 CNS; 17.6% in the assay on PC-3 prostate; -90.7% (active) in the assay on SK-MEL-5 melanoma. In addition, the growth was 19.5% in the assay on UACC-62 melanoma; 15.9% with LOX IMVI melanoma; 37.5% in the assay on SK-MEL-28 melanoma; -13.4% (active) in the assay on SK-MEL-2 melanoma; 10.9% in the assay on EKVX NSCLC; 11.7% in the assay on SN12C renal. The growth in the assay on UO-31 renal is 13.7%; in the assay on TK-10 renal, 32.8%; with ACHN renal, 10.8%; in the assay with CCRF-CEM leukemia it was 21.5%; in the assay on MOLT-4 leukemia, 10.2%.
For the compound `CC/C=C\C[C@H]1C/C=C2/C(=O)C=C[C@@H]2C/C=C\CCCC(=O)O1`, the growth in the assay on HCT-15 colon is -33.8% (active); in the assay on HT29 colon, -29.2% (active); in the assay with SNB-75 CNS, 47%; with SNB-19 CNS, 12.6%; with U251 CNS, -80.9% (active); in the assay with PC-3 prostate it was -42.6% (active). The growth was -88.4% (active) in the assay with SK-MEL-5 melanoma; -57.6% (active) in the assay on UACC-62 melanoma; -76.1% (active) with LOX IMVI melanoma; -28.6% (active) with SK-MEL-28 melanoma; 11.8% with EKVX NSCLC; -27.8% (active) in the assay on SN12C renal. The growth is -38.3% (active) in the assay on TK-10 renal; -35.8% (active) in the assay on CAKI-1 renal; -50.6% (active) with A498 renal; -14.5% (active) in the assay on CCRF-CEM leukemia; -4.8% (active) in the assay on MOLT-4 leukemia.
Take `O=C(Nc1cn[nH]c1-c1nc2ccc(CN3CCOCC3)cc2[nH]1)NC1CC1`: the growth with HCT-15 colon was 50.2%; with HT29 colon, 16.3%; with SNB-75 CNS it was -42.1% (active); in the assay on SNB-19 CNS it was 19.5%; in the assay on PC-3 prostate it was 38.5%; in the assay on SK-MEL-5 melanoma, 36.1%. Besides, the growth with UACC-62 melanoma was 25.1%; with LOX IMVI melanoma it was 1.79% (active); in the assay on SK-MEL-28 melanoma, 39.5%; with EKVX NSCLC, 68.5%; in the assay with SN12C renal, 17%; in the assay on UO-31 renal, -22.1% (active). For the same compound, the growth in the assay on TK-10 renal is 44%; in the assay with ACHN renal it was 36.1%; with CAKI-1 renal it was 23.2%; with A498 renal, -15.5% (active); in the assay on CCRF-CEM leukemia, 13.9%; in the assay with MOLT-4 leukemia, -5.45% (active).
Take `O=C(Cc1ccc(/C=C/C(=O)c2ncc[nH]2)cc1)Nc1ccc(Br)cc1`: the growth in the assay on HCT-15 colon is -5.46% (active); in the assay with HT29 colon, -21% (active); in the assay on SNB-75 CNS it was 40.5%; with SNB-19 CNS it was 8.45% (active); in the assay on PC-3 prostate it was 17%; with SK-MEL-5 melanoma, 54.8%. Also, the growth is 31% in the assay with UACC-62 melanoma; -65% (active) in the assay with LOX IMVI melanoma; 73.4% with SK-MEL-28 melanoma; 38.6% in the assay on EKVX NSCLC; 9.91% (active) in the assay with SN12C renal; -40% (active) with UO-31 renal. Further, the growth is 75.5% with TK-10 renal; 32.5% with CAKI-1 renal; 73.5% in the assay on A498 renal; 6.63% (active) in the assay with CCRF-CEM leukemia; 2.86% (active) in the assay with MOLT-4 leukemia.
Regarding `CO[C@@H](C(=O)N1Cc2[nH]nc(NC(=O)c3ccc(N4CCN(C)CC4)cc3)c2C1)c1ccccc1`, the growth is 74.2% in the assay on HCT-15 colon; -34.7% (active) with HT29 colon; -85.5% (active) in the assay with SNB-75 CNS; 28.3% in the assay on SNB-19 CNS; 26.5% with PC-3 prostate; -20.5% (active) in the assay with SK-MEL-5 melanoma. Further, the growth was 30.6% in the assay on UACC-62 melanoma; -89% (active) in the assay on LOX IMVI melanoma; 45.5% with SK-MEL-28 melanoma; 59.3% with EKVX NSCLC; 26.8% in the assay on SN12C renal; 50.7% in the assay with UO-31 renal. Besides, the growth with TK-10 renal was 9.33% (active); in the assay on ACHN renal, 41.9%; in the assay with CAKI-1 renal it was 17.3%; in the assay on A498 renal it was -37% (active); in the assay with CCRF-CEM leukemia, 51.5%; with MOLT-4 leukemia, 31%.
`CC(=Nc1ccccc1)C1=C(O)C(Cc2ccccc2)NC1=O` (stereo unspecified): the growth was 5.57% (active) in the assay on HCT-15 colon; -0.116% (active) in the assay on HT29 colon; 19.1% in the assay on SNB-75 CNS; 16.4% in the assay with SNB-19 CNS; 5.74% (active) in the assay on PC-3 prostate; -43.3% (active) in the assay with SK-MEL-5 melanoma. Also, the growth in the assay on UACC-62 melanoma is 24.6%; with LOX IMVI melanoma, 18.5%; with SK-MEL-28 melanoma, 37.8%; in the assay on SK-MEL-2 melanoma, 26.9%; in the assay on EKVX NSCLC, 23.3%; with SN12C renal it was 36.6%. For the same compound, the growth was 54.2% with TK-10 renal; 40.8% in the assay on ACHN renal; -22.1% (active) with A498 renal; -10.9% (active) with CCRF-CEM leukemia; 0.239% (active) in the assay on MOLT-4 leukemia.
On to `O=C(NOCCO)c1ccc2cncn2c1Nc1ccc(I)cc1F`, for which the growth in the assay on HCT-15 colon was 66.7%; in the assay on HT29 colon it was 9.38% (active); in the assay on SNB-75 CNS, 81.1%; in the assay with SNB-19 CNS, 57.8%; in the assay with PC-3 prostate, 81%; in the assay on SK-MEL-5 melanoma, 47%. The growth is 3.07% (active) with UACC-62 melanoma; 19.9% in the assay on LOX IMVI melanoma; 3.91% (active) in the assay with SK-MEL-28 melanoma; 54.6% in the assay on EKVX NSCLC; 68.1% with SN12C renal; 37.2% with UO-31 renal. In addition, the growth was 57.2% in the assay with TK-10 renal; 59.9% in the assay on ACHN renal; 41% with CAKI-1 renal; -11% (active) in the assay on A498 renal; 77.1% in the assay with CCRF-CEM leukemia; 85% in the assay with MOLT-4 leukemia.
Consider `Clc1ccc(C(Cn2ccnc2)OCc2ccsc2Cl)c(Cl)c1` (stereo unspecified), for which the growth was 42.5% in the assay with HCT-15 colon; 30% in the assay with HT29 colon; 56.4% in the assay with SNB-75 CNS; 68.4% with SNB-19 CNS; 54.7% in the assay on U251 CNS; 31.1% with PC-3 prostate. Besides, the growth in the assay on SK-MEL-5 melanoma was 31.2%; with UACC-62 melanoma it was 41.9%; with LOX IMVI melanoma it was 43.7%; in the assay on SK-MEL-28 melanoma, 77.2%; with EKVX NSCLC, 48.4%; with SN12C renal, 65.6%. The growth in the assay with TK-10 renal is 71.6%; with CAKI-1 renal it was 42.4%; in the assay on CCRF-CEM leukemia it was 43.4%; in the assay on MOLT-4 leukemia it was 17.3%.
